Reference: PubChem BioAssay (EPA / NIEHS)
Calls of active or inactive are those of the source. Rule for the calls: active = hit-call score of the fitted dose curve at least 0.9, where 1 is the maximum; inactive = score below 0.9.

Columns and labels:
Conditions in all cases: mRNA level, 48 h; actives raise or lower the signal
[1] = read-out: Pro-epidermal growth factor (Homo sapiens) (UniProt P01133); experiment: LTEA_HepaRG_EGF: Life Technologies and Expression Analysis (LTEA) Assay for Epidermal growth factor (EGF) using HepaRG (AID 2283489)
In short: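 qRT-PCR readout of EGF transcript after 48 h chemical exposure of HepaRG cells; eight concentrations from 100 uM down in half-log steps, duplicate wells, 0.5% DMSO vehicle. Bidirectional curve fitting against DMSO baseline.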

[2] = read-out: Ezrin (EZR), EZR (gene 7430); experiment: LTEA_HepaRG_EZR: Life Technologies and Expression Analysis (LTEA) Assay for Ezrin (EZR) using HepaRG (AID 2283491)
In short: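 Differentiated human HepaRG cells, 48 h after plating, were exposed in serum-free induction medium for 48 hours to eight half-log concentrations up to 100 uM in 0.5% DMSO. EZR mRNA was measured by TaqMan qRT-PCR, normalized to ACTB, GAPDH and POLR2A, and fitted bidirectionally against DMSO.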

[3] = read-out: Cytochrome P450 3A7 (Homo sapiens) (UniProt P24462); experiment: LTEA_HepaRG_CYP3A7: Life Technologies and Expression Analysis (LTEA) Assay for CYP3A7 using HepaRG (AID 2283492)
In short: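 CYP3A7 transcript levels were read by TaqMan qRT-PCR on Fluidigm arrays after 48 h chemical exposure of human HepaRG cells, with housekeeping-gene normalisation. Eight half-log concentrations up to 100 uM in 0.5% DMSO were tested in duplicate.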

CYP3A5 (gene 1577) = experiment: LTEA_HepaRG_CYP3A5: Life Technologies and Expression Analysis (LTEA) Assay for CYP3A5 using HepaRG (AID 2283493)
In short: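 qRT-PCR read-out: CYP3A5 transcript in HepaRG lysates, housekeeping-normalized (ACTB/GAPDH/POLR2A), fitted bidirectionally against 0.5% DMSO baseline. Exposure 48 h, eight half-log concentrations up to 100 uM, duplicates.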

[4] = read-out: Fatty Acid-Binding Protein 1 (FABP1), FABP1 (gene 2168); experiment: LTEA_HepaRG_FABP1: Life Technologies and Expression Analysis (LTEA) Assay for Fatty Acid-Binding Protein 1 (FABP1) using HepaRG (AID 2283494)
In short: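 Values reflect bidirectional concentration-response fitting of FABP1 mRNA change against 0.5% DMSO controls. Human HepaRG cultures received eight half-log doses (top 100 uM) for 48 h; expression quantified by TaqMan qRT-PCR with housekeeping-gene normalization.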

[5] = read-out: Cytochrome P450 4A22 (Homo sapiens) (UniProt Q5TCH4); experiment: LTEA_HepaRG_CYP4A22: Life Technologies and Expression Analysis (LTEA) Assay for Cytochrome P450 4A22 (CYP4A22) using HepaRG (AID 2283495)
In short: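 HepaRG, 48 h post-plating -> serum-free induction medium; dosed 48 h, duplicate, 8 conc. (100 uM top, half-log), 0.5% DMSO. Readout: CYP4A22 mRNA by qRT-PCR, ACTB/GAPDH/POLR2A normalization; gain/loss fit relative to DMSO.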

[6] = read-out: Cytochrome P450 7A1 (Homo sapiens) (UniProt P22680); experiment: LTEA_HepaRG_CYP7A1: Life Technologies and Expression Analysis (LTEA) Assay for Cytochrome P450 7A1 (CYP7A1) using HepaRG (AID 2283496)
In short: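 Using 0.5% DMSO as vehicle and baseline, chemicals were tested in duplicate over an 8-point range from 100 uM on HepaRG cells for 48 h; qRT-PCR signals were normalised to ACTB, GAPDH and POLR2A.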

[7] = read-out: Glutathione S-Transferase (GSTA2), GSTA2 (gene 2939); experiment: LTEA_HepaRG_GSTA2: Life Technologies and Expression Analysis (LTEA) Assay for Glutathione S-Transferase (GSTA2) using HepaRG (AID 2283497)
In short: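 Oxidative-stress marker GSTA2 is quantified by TaqMan qRT-PCR in HepaRG cultures treated 48 h across an eight-point range to 100 uM. Expression is normalized to endogenous controls and compared with 0.5% DMSO vehicle.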

[8] = read-out: Glutamate-cysteine ligase catalytic (GCLC), GCLC (gene 2729); experiment: LTEA_HepaRG_GCLC: Life Technologies and Expression Analysis (LTEA) Assay for Glutamate-cysteine ligase catalytic (GCLC) using HepaRG (AID 2283498)
In short: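 Oxidative-stress marker GCLC is measured as mRNA change in human HepaRG liver cells after 48 h chemical treatment in 0.5% DMSO, eight concentrations from 100 uM. Activity is fitted bidirectionally against vehicle.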

[9] = read-out: growth arrest and DNA damage 45 (GADD45G), GADD45G (gene 10912); experiment: LTEA_HepaRG_GADD45G: Life Technologies and Expression Analysis (LTEA) Assay for growth arrest and DNA damage 45 (GADD45G) using HepaRG (AID 2283499)
In short: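 HepaRG, 48 h exposure, top 100 uM, half-log 8-point series, 0.5% DMSO vehicle, duplicates. Readout: GADD45G transcript by qRT-PCR (Fluidigm array), housekeeping-normalised (ACTB/GAPDH/POLR2A). Bidirectional curve fit vs DMSO baseline.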

[10] = read-out: Glutamate-cysteine ligase regulatory (GCLM), GCLM (gene 2730); experiment: LTEA_HepaRG_GCLM: Life Technologies and Expression Analysis (LTEA) Assay for Glutamate-cysteine ligase regulatory (GCLM) using HepaRG (AID 2283500)
In short: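 HepaRG, 48 h dosing, 100 uM top, half-log x8, 0.5% DMSO vehicle. Readout: GCLM mRNA by TaqMan qRT-PCR, housekeeping-normalized (ACTB/GAPDH/POLR2A). Curves fit bidirectionally vs DMSO baseline.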

[11] = read-out: Glutathione S-transferase M3 (GSTM3), GSTM3 (gene 2947); experiment: LTEA_HepaRG_GSTM3: Life Technologies and Expression Analysis (LTEA) Assay for Glutathione S-transferase M3 (GSTM3) using HepaRG (AID 2283501)
In short: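 qRT-PCR read-out of GSTM3 transcript, normalized to three housekeeping genes, from human HepaRG cells after 48 h chemical exposure. Eight-point half-log series, top 100 uM, 0.5% DMSO vehicle; gain or loss fitted relative to DMSO baseline.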

[12] = read-out: Heat shock 70 kDa protein 1 (HSPA1A), gene 3303; experiment: LTEA_HepaRG_HSPA1A: Life Technologies and Expression Analysis (LTEA) Assay for Heat shock 70 kDa protein 1 (HSPA1A) using HepaRG (AID 2283502)
In short: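 HepaRG, 48 h exposure, 8-pt half-log CRC from 100 uM in 0.5% DMSO, duplicates. Readout: TaqMan qRT-PCR of HSPA1A mRNA, housekeeping-normalized (ACTB/GAPDH/POLR2A). Bidirectional fit vs 0.5% DMSO baseline.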

[13] = read-out: Hypoxia-inducible factor 1-alpha (Homo sapiens) (UniProt Q16665); experiment: LTEA_HepaRG_HIF1A: Life Technologies and Expression Analysis (LTEA) Assay for Hypoxia-inducible factor 1 (HIF1A) Trancription factor using HepaRG (AID 2283503)
In short: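 Gain- or loss-of-signal HIF1A mRNA changes are fitted against a DMSO baseline. HepaRG cultures receive eight concentrations, highest 100 uM, for 48 h in serum-free induction medium with 0.5% DMSO.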

[14] = read-out: 3-Hydroxy-3-Methylglutaryl-CoA Synthase 2 (HMGCS2), HMGCS2 (gene 3158); experiment: LTEA_HepaRG_HMGCS2: Life Technologies and Expression Analysis (LTEA) Assay for 3-Hydroxy-3-Methylglutaryl-CoA Synthase 2 (HMGCS2) using HepaRG (AID 2283504)
In short: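 qRT-PCR read-out of HMGCS2 transcript, normalised to three housekeeping genes, in HepaRG cells after 48 h chemical exposure. Eight-point curves from 100 uM, half-log dilutions, 0.5% DMSO vehicle; gain or loss fitted relative to DMSO baseline.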

HGF (gene 3082) = experiment: LTEA_HepaRG_HGF: Life Technologies and Expression Analysis (LTEA) Assay for Hepatocyte Growth Facto (HGF) using HepaRG (AID 2283505)
In short: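 HepaRG, 48 h dosing, 8-pt half-log series from 100 uM in 0.5% DMSO, duplicates. Readout: TaqMan qRT-PCR of HGF mRNA, housekeeping-normalized; bidirectional curve fit vs DMSO baseline.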

[15] = read-out: Insulin Like Growth Factor 1 (IGF1), IGF1 (gene 3479); experiment: LTEA_HepaRG_IGF1: Life Technologies and Expression Analysis (LTEA) Assay for Insulin Like Growth Factor 1 (IGF1) using HepaRG (AID 2283506)
In short: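 qRT-PCR readout of IGF1 mRNA, normalized to three housekeeping genes, after 48 h chemical exposure of HepaRG cells. Concentrations: 8-point half-log series, top 100 uM, 0.5% DMSO vehicle. Gain or loss fitted against DMSO baseline.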

[16] = read-out: Intercellular Adhesion Molecule 1 (ICAM1), ICAM1 (gene 3383); experiment: LTEA_HepaRG_ICAM1: Life Technologies and Expression Analysis (LTEA) Assay for Intercellular Adhesion Molecule 1 (ICAM1) using HepaRG (AID 2283507)
In short: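 HepaRG, 48 h exposure, 8-pt half-log series from 100 uM, 0.5% DMSO vehicle, duplicates. Readout: TaqMan qRT-PCR mRNA, housekeeping-normalized (ACTB/GAPDH/POLR2A). Bidirectional curve fit vs DMSO baseline.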

[17] = read-out: Insulin-like growth factor-binding protein 1 (IGFBP1), IGFBP1 (gene 3484); experiment: LTEA_HepaRG_IGFBP1: Life Technologies and Expression Analysis (LTEA) Assay for Insulin-like growth factor-binding protein 1 (IGFBP1) using HepaRG (AID 2283508)
In short: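 qRT-PCR mRNA read-out (TaqMan, Fluidigm array), normalised to three housekeeping genes; HepaRG cells, 48 h exposure, 8-pt half-log series from 100 uM, 0.5% DMSO vehicle; bidirectional curve fit vs DMSO baseline.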

[18] = read-out: Interleukin 6 (IL6), IL6 (gene 3569); experiment: LTEA_HepaRG_IL6: Life Technologies and Expression Analysis (LTEA) Assay for Interleukin 6 (IL6) using HepaRG (AID 2283509)
In short: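 Changes in IL6 mRNA, up or down relative to 0.5% DMSO controls, were derived from concentration-response curves in human HepaRG cells treated for 48 h at up to 100 uM, with ACTB, GAPDH and POLR2A as normalizers.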

Measured: outcome

Sequence of Cytochrome P450 3A7 (Homo sapiens) (P24462 whole entry, looked up): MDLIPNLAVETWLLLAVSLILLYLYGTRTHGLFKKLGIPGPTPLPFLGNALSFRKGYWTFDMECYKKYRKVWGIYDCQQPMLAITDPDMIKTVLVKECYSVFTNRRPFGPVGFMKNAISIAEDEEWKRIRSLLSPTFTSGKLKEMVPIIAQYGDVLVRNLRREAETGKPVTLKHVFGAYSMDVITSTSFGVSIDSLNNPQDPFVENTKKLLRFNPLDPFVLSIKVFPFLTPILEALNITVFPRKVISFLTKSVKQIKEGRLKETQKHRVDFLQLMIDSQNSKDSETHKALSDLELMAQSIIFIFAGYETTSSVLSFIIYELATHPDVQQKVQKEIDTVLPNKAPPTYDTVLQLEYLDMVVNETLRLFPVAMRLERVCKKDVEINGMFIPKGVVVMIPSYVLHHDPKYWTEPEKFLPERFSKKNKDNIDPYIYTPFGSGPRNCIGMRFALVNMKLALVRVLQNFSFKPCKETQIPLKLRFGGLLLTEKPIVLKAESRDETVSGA
Sequence of Hypoxia-inducible factor 1-alpha (Homo sapiens) (Q16665 whole entry, looked up): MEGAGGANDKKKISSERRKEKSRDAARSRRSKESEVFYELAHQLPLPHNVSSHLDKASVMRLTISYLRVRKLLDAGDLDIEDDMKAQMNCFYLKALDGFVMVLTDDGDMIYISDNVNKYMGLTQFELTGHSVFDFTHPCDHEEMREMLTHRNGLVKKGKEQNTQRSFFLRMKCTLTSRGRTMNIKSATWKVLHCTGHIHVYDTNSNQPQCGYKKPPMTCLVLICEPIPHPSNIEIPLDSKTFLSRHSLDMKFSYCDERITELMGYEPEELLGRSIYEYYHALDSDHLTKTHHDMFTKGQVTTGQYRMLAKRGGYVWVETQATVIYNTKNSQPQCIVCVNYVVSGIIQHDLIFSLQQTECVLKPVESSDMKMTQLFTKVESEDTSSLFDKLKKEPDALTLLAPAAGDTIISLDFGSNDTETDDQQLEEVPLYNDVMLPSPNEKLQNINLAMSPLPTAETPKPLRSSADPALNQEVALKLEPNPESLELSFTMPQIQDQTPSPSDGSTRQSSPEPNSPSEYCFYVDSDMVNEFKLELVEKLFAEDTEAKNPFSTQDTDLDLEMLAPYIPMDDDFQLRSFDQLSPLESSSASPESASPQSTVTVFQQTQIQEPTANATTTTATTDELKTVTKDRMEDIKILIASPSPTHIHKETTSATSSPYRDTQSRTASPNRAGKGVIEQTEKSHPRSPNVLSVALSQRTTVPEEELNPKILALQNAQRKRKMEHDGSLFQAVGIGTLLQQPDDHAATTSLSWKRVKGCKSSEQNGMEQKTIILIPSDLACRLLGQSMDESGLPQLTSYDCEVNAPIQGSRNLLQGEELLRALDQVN

O=C(O)c1ccc([N+](=O)[O-])cc1
inactive: [1] | [2] | [3] | CYP3A5 (gene 1577) | [4] | [5] | [6] | [7] | [8] | [9] | [10] | [11] | [12] | [13] | [14] | HGF (gene 3082) | [15] | [16] | [17] | [18]
